The text below walks through data of PubChem BioAssay.

Several values for one entry are separate records, joined by “and”; a condition that tells them apart may be missing. Identical values can stand only once. Records with an inconclusive call do not appear. More than one record can exist for a structure, and the calls need not agree. Activity calls are given as the source filed them. Rule as the data show it, unless noted: active = parasite load remaining mostly below about 12% (no sharp cut-off); inactive = mostly above about 10%.

Assay [1] has as its target ATP-dependent translocase ABCB1 (Homo sapiens) (UniProt P08183). As to the kind of experiment: P-glycoprotein substrate transport blockade – cell-based (AID 377; in the data active = fluorescence slope change above about 50%). Particulars: MDR1-expressing cells, fluorescent substrate accumulation slope; stronger effect = higher value; concentration not given here.
The nature of assay [2]: compounds altering viability of human ES cells (AID 493140; call rule not given here;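 also: cells exposed to compounds for four days before counting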). The conditions noted are these: human embryonic stem cell survival screen; stronger effect = higher value.
The nature of assay [3]: P. berghei load reduction in hepatocytes – cell-based, HepG2, luciferase luminescence, HepG2 viability, primary screen (AID 624349).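 Also: 100% = mean of DMSO negative control wells on the same plate.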 The conditions noted are these: P. berghei liver stage in HepG2, luciferase luminescence, concentration not given here; parasite load remaining: stronger effect = lower value; viability: measured here: HepG2 viability without parasites.
Assay [4] is described as follows: Wnt pathway potentiators raising nuclear beta-catenin – imaging, WNT3A-conditioned medium, mouse C2C12, NPC library, primary screen (AID 1117326; in the data active = nuclear beta-catenin stimulation mostly above about 4.2%, no sharp cut-off; inactive = mostly below about 10%; also: reference of the scale not given here). The conditions noted are these: stronger effect = higher value.
Assay [5] in a line: stimulators of insulin release from INS-1E, primary screen, cell-based, 5 mM glucose, NPC library (AID 1117329;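 active = compound raises insulin release from rat beta cells at 5 mM glucose, no numeric limit stated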; also: reference of the scale not given here). The conditions noted are these: rat INS-1E insulin secretion, at 10 µM, stronger effect = higher value.
A short description of assay [6]: growth inhibition of GSK3B-pretreated HCT116 cells – cell-based, CellTiter-Glo, 0.2 to 20 µM (AID 1117336;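 active = compounds lowering colon cancer cell viability after pretreatment blocking the GSK3B kinase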). The conditions noted are these: HCT116 viability after GSK3B inhibitor, at 20 µM, stronger effect = higher value.
Assay [7] can be described thus: inhibition of endothelial tube formation, primary screen, imaging, VEGF stimulated, CD31 staining, tube area, NPC library (AID 1117340;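 active = compound that reduces growth-factor-driven endothelial tube area in a mixed cell culture, no cutoff stated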). The conditions noted are these: VEGF-stimulated ADSC/ECFC co-culture, at 10 µM, stronger effect = higher value.
Assay [8] is described as follows: GLP1 release stimulators, primary, NCI-H716, NPC library (AID 1117341;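 active = compound raises GLP1 secretion from the human gut endocrine cells, with no numeric limit stated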; also: reference of the scale not given here). The conditions noted are these: NCI-H716 cells, at 10 µM, stronger effect = higher value.
Assay [9] in a line: HCT116 colon cancer cell growth inhibition, primary screen, CellTiter-Glo luminescence, NPC library (AID 1117342;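 active = compounds that lower survival of HCT116 colon cancer cells in the luminescence readout, no numeric limit stated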). The conditions noted are these: at 20 µM (top of the series).
Assay [10] is described as follows: reduced SW480 viability measured with CellTiter-Glo, NPC library, primary (AID 1117343;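 active = compounds that lower viability of the colon cancer cells in the luminescence readout, with no numeric limit stated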). Particulars: CellTiter-Glo luminescence; at 20 µM (top of the series) unless noted.
The nature of assay [11]: NPC library primary testing for decreased DLD-1 cell viability via CellTiter-Glo (AID 1117346;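 active = compounds that lower survival of DLD-1 colon cancer cells in the luminescence readout, no cutoff given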). Particulars: DLD-1 viability, CellTiter-Glo luminescence; at 20 µM (top of the series).
Assay [12] in a line: viability loss with induced miR-34 in A549 – imaging, A549 dox-inducible miR-34, nuclei and caspase counts, primary screen (AID 1347080;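 active = compounds whose cell count with miR-34 switched on is under 0.7 times the count with it off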). Particulars: A549 miR-34 inducible, Hoechst nuclei count, 48 h.
Assay [13] can be described thus: MELAS cybrid and Rieske KO viability enhancers – cell-based, MELAS cybrids, Rieske KO mouse fibroblasts, CellTiter-Glo, primary screen (AID 1508586;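 active = mean z-score across replicates of 1.96 or higher in either the MELAS or the Rieske mutant cell line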;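 also: z relative to plate mean and SD of compound and empty wells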). Particulars: low glucose.
The nature of assay [14]: galactose survival enhancers in mitochondrial complex I cybrids – cell-based, galactose medium, ATP luminescence, primary screen (AID 1645843;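 active = z-score of at least 1.8 in each of two replicates, scored against plate mean and spread of sample wells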;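 also: positive z means more ATP and so rescue of galactose-driven cybrid death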). The conditions noted are these: complex I mutant cybrid cells, 72 h, stronger effect = higher value.
[15] abbreviates: stronger effect = lower value, cell number ratio, induced over uninduced.
Setting [16] is: measured here: relative caspase fold change +Dox/-Dox.
Where [17] appears, read: measured here: total cells with miR-34 induction, stronger effect = lower value.
The mark [18] stands for this setting: measured here: total cells without miR-34 induction.
Where [19] appears, read: MELAS cybrid survival, CellTiter-Glo 48 h, stronger effect = higher value.
Where [20] appears, read: Rieske KO mouse fibroblast survival, CellTiter-Glo 72 h.

ATP-dependent translocase ABCB1 (Homo sapiens), sequence (P08183 whole entry, looked up): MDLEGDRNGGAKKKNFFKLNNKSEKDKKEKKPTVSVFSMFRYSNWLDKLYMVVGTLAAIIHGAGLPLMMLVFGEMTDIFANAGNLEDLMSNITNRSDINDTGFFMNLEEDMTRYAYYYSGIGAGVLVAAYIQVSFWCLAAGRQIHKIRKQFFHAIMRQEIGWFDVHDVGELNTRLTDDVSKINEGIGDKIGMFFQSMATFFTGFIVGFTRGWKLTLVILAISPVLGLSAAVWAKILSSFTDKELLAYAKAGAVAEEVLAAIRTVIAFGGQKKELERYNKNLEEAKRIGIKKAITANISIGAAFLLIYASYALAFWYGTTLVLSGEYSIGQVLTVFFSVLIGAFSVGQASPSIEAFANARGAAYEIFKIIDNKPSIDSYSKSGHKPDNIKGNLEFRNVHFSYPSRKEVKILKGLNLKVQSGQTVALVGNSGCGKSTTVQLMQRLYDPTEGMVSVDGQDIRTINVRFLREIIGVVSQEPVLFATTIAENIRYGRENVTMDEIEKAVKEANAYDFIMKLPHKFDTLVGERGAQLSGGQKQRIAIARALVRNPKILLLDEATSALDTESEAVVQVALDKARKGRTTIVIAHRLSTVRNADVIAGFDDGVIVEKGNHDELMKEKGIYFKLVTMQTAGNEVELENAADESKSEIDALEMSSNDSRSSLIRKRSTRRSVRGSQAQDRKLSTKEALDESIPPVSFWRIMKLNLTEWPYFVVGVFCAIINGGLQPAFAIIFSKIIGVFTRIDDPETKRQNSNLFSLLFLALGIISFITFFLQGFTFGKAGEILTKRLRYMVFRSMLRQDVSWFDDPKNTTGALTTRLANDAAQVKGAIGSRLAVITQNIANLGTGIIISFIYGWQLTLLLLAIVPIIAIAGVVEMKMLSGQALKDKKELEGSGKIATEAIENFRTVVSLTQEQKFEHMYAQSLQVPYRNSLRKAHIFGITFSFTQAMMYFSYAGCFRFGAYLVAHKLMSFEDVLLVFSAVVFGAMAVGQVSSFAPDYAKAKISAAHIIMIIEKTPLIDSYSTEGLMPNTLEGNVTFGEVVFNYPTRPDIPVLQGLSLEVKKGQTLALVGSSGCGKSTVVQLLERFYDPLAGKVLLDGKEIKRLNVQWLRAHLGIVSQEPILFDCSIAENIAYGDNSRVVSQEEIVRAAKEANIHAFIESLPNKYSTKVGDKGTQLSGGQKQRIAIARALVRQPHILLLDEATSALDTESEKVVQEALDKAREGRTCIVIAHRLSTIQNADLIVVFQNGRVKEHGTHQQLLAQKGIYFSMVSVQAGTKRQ

With `CN1CCN(CCCN2c3ccccc3Sc3ccc(S(=O)(=O)N(C)C)cc32)CC1`, the fluorescence slope change in assay [1] was 52.4% (active). The survival in assay [2] is 4.08 (inactive). The parasite load remaining in assay [3] is 35.2% (inactive) and 94.1% (inactive). Further, in assay [3], the viability is 47.9% and 85.3%. Also, the nuclear beta-catenin stimulation in [4] (at 10 µM) is 33.2% (inactive); in assay [4] (stimulation, at 2 µM), 0.3%. The insulin secretion stimulation in [5] is 12.3% (inactive). The viability decrease in assay [6] was 99.5% (active). Further, the tube area decrease in [7] is 108% (active). In assay [8], the GLP1 secretion stimulation was -2.9% (inactive). Besides, the inhibition of viability in assay [9] is 99.9% (active). Moreover, the viability decrease (inhibition) in assay [10] is 103% (active); in [11], 95% (active). The fold change is 0.928 (inactive) in [12] (setting [15]) and 1.43 in assay [12] (setting [16]). The cell count in [12] (setting [17]) was determined as 7890; in assay [12] (setting [18]) it was 8500. Further, the z-score in [13] (setting [19]) was 0.365 (inactive); in assay [13] (setting [20]) it was 0.522.
As for `CN1CCCC(CC2c3ccccc3Sc3ccccc32)C1` (configuration not stated), the fluorescence slope change in [1] is 182% (active). Also, in [2], the survival is 1.75 (inactive). Moreover, the parasite load remaining in assay [3] was 16% (inactive) and 60.9% (inactive). Also, in assay [3], the viability was 59.4% and 67.6%. Besides, the nuclear beta-catenin stimulation was 0.2% (inactive) in [4] (at 10 µM) and 1.3% in assay [4] (stimulation, at 2 µM). Also, the insulin secretion stimulation in assay [5] was 20.3% (active). Further, the viability decrease in assay [6] is 45.1% (inactive). Moreover, the tube area decrease in assay [7] was 54.2% (active). Besides, the GLP1 secretion stimulation in [8] was 20% (active). The inhibition of viability in assay [9] was 86% (active). For the same compound, the viability decrease (inhibition) is 110% (active) in [10] and 77.8% (active) in [11]. Moreover, the fold change is 0.892 (inactive) in [12] (setting [15]) and 1.45 in [12] (setting [16]). Also, the values for the cell count in assay [12] (setting [17]) and in assay [12] (setting [18]) were 6900 and 7740, respectively. The z-score in [13] (setting [19]) was -0.486 (inactive); in assay [13] (setting [20]), 0.0453.
Regarding `CCCNC(C)C(=O)Nc1c(C)csc1C(=O)OC` (configuration not stated), in [2], the survival was 18.4 (inactive). In addition, the parasite load remaining in [3] was 137% (inactive). Also, the viability in assay [3] turned out to be 71.1%. Also, the nuclear beta-catenin stimulation in assay [4] (at 10 µM) was -0.2% (inactive); in assay [4] (stimulation, at 2 µM), 2%. Besides, the insulin secretion stimulation in assay [5] was 4.8% (inactive). In assay [6], the viability decrease was 1.9% (inactive). The tube area decrease in [7] was 5.2% (inactive). Further, the GLP1 secretion stimulation in assay [8] is -3.4% (inactive). For the same compound, the inhibition of viability in assay [9] is 8.5% (inactive). The viability decrease (inhibition) in [10] and in [11] was 2.2% (inactive) each time. Moreover, the fold change in assay [12] (setting [15]) is 0.925 (inactive) and 0.913 (inactive); in assay [12] (setting [16]), 0.61 and 0.602. The cell count is 8960 and 8560 in [12] (setting [17]); 9680 and 9380 in assay [12] (setting [18]). Also, the z-score in assay [13] (setting [19]) is -0.278 (inactive) and -0.744 (inactive); in assay [13] (setting [20]) it was -0.148 and -0.857.
Regarding `CC(C)Nc1cccnc1N1CCN(C(=O)c2cc3cc(NS(C)(=O)=O)ccc3[nH]2)CC1`, the parasite load remaining in [3] was 42.2% (inactive). The viability in [3] was found to be 102%. For the same compound, the nuclear beta-catenin stimulation was 0.8% (inactive) in assay [4] (at 10 µM) and -0.4% in assay [4] (stimulation, at 2 µM). Also, in [5], the insulin secretion stimulation was -1.5% (inactive). Besides, the viability decrease in [6] was -11.6% (inactive). Also, in assay [7], the tube area decrease was -1.5% (inactive). Further, in [8], the GLP1 secretion stimulation is 2.1% (inactive). Moreover, the inhibition of viability in assay [9] is 28.8% (inactive). The viability decrease (inhibition) was 0.9% (inactive) in assay [10] and -21.2% (inactive) in [11]. For the same compound, the fold change in assay [12] (setting [15]) was 0.904 (inactive); in assay [12] (setting [16]), 1.31. In addition, the cell count in assay [12] (setting [17]) stood at 9200; in assay [12] (setting [18]) it was 10200. The z-score in [13] (setting [19]) was 0.775 (inactive) and 1.98 (active); in assay [13] (setting [20]), 0.201 and 1.19; in assay [14], 0.98 (inactive).
Consider `C=CCN1C[C@H](C(=O)N(CCCN(C)C)C(=O)NCC)C[C@@H]2c3cccc4[nH]cc(c34)C[C@H]21`, for which the parasite load remaining in [3] is 25.1% (inactive). In addition, the viability in [3] came to 72%. In addition, the nuclear beta-catenin stimulation is -1.1% (inactive) in [4] (at 10 µM) and 0.7% in [4] (stimulation, at 2 µM). Moreover, the insulin secretion stimulation in assay [5] is 0% (inactive). Besides, the viability decrease in assay [6] was -6.9% (inactive). The tube area decrease in assay [7] is -11.9% (inactive). Moreover, the GLP1 secretion stimulation in [8] was 0.5% (inactive). The inhibition of viability in [9] is -2% (inactive). The viability decrease (inhibition) in assay [10] was 22.3% (inactive); in assay [11], 59% (active). Further, the fold change in assay [12] (setting [15]) is 0.881 (inactive); in assay [12] (setting [16]), 1.06. Also, the cell count amounted to 8560 in assay [12] (setting [17]) and 9720 in assay [12] (setting [18]). Besides, the z-score is -0.306 (inactive) in [13] (setting [19]), -1.44 in assay [13] (setting [20]) and -0.085 (inactive) in assay [14].
